Experimental data: PubChem BioAssay (EPA / NIEHS)
Results filed as inconclusive are left out. The source made the active and inactive calls. Rule for the calls, unless noted: active = hit-call score of the fitted dose curve at least 0.9, where 1 is the maximum; inconclusive = response in the unintended direction; inactive = score below 0.9.

Legend:
[1] = target: mouse Estrogen Receptor alpha (Era), Esr1 (gene 13982) (UniProt P19785); assay: NVS_NR_mERa: NovaScreen (NVS) Nuclear Receptor Binding Assay for mouse Estrogen Receptor alpha (Era) (AID 2283378);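 note: hit means loss of bound radioligand signal relative to DMSO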
Sequence of mouse Estrogen Receptor alpha (Era), Esr1 (gene 13982) (P19785 whole entry, looked up): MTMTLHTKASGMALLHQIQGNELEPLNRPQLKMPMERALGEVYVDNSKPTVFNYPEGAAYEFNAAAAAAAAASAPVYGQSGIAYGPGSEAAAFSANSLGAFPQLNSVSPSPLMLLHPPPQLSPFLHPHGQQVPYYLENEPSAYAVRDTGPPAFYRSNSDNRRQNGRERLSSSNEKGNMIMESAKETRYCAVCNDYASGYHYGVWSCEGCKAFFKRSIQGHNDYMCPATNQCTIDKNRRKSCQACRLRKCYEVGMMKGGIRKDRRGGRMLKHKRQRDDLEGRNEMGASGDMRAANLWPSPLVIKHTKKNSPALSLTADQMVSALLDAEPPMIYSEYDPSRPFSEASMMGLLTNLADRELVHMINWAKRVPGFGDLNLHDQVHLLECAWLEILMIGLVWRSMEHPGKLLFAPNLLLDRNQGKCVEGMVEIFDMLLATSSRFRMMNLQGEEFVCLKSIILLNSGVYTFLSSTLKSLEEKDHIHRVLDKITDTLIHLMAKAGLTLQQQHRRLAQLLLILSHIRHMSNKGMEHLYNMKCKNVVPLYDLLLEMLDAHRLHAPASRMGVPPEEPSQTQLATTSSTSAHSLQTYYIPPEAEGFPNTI
Procedure, shortened: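 Test chemicals competed against a specific radioligand for binding to cell-free mouse Era. Duplicate wells at 25 uM were read 18 hours later by filter-based radiodetection, with loss of signal against DMSO scored as activity.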

[2] = target: Estrogen receptor (Homo sapiens) (UniProt P03372); assay: OT_ERa_GFPERaERE_0480: Odyssey Thera (OT) 8-hour HeLa Transcription Induction Assay for Estrogen Receptor (AID 2283381; active = hit-call score of the fitted dose curve at least 0.9, where 1 is the maximum; inactive = score below 0.9)
Sequence of Estrogen receptor (Homo sapiens) (P03372 whole entry, looked up): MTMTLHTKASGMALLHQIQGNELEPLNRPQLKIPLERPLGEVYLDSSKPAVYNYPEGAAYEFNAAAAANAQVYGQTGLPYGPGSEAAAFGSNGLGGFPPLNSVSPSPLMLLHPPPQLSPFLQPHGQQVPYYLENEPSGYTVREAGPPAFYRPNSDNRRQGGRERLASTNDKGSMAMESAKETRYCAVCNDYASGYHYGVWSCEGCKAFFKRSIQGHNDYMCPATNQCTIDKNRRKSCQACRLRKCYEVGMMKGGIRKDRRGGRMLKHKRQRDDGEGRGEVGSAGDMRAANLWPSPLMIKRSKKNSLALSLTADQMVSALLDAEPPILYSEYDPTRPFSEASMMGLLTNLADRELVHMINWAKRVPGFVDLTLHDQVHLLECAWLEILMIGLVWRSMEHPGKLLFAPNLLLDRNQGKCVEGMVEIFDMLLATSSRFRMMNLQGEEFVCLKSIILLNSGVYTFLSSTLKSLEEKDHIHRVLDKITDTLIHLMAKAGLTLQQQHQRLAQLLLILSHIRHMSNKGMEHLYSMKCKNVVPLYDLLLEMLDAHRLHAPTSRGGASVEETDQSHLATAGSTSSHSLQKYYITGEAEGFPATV
Procedure, shortened: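 HeLa cells expressing GFP reporter under estrogen response element, imaged 8 h after dosing. GFP induction quantified by high-content fluorescence microscopy image analysis; gain of signal fitted versus DMSO.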

[3] = target: Estrogen receptor (Homo sapiens) (UniProt P03372); assay: OT_ERa_GFPERaERE_0120: Odyssey Thera (OT) 2-hour HeLa Transcription Induction Assay for Estrogen Receptor (AID 2283382)
Procedure, shortened: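 HeLa cells were dosed for 2 h, then GFP reporter induction was quantified by fluorescence microscopy with high-content image analysis. Gain of signal fitted against DMSO baseline.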

[4] = target: Retinoic acid receptor RXR-alpha (Homo sapiens) (UniProt P19793); assay: OT_NURR1_NURR1RXRa_0480: Odyssey Thera (OT) 8-hour HEK293T Protein Complementation Assay for Nurr1/retinoid X receptor (RXR) (AID 2283385)
Sequence of Retinoic acid receptor RXR-alpha (Homo sapiens) (P19793 whole entry, looked up, the tested form may be a part): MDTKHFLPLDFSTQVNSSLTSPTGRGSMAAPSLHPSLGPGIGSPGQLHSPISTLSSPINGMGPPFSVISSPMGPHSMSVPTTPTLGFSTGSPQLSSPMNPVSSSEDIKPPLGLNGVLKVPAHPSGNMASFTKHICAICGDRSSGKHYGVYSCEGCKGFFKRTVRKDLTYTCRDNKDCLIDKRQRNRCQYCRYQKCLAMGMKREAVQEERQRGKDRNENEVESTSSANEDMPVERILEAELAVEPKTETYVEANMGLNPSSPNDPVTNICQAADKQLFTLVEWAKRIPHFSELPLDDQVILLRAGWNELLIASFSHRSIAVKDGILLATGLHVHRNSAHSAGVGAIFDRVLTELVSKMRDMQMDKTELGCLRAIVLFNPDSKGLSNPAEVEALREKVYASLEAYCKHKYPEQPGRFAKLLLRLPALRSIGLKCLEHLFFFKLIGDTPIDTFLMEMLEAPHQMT
Procedure, shortened: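 HEK293T cells expressing Nurr1 and RXRα fused to reporter fragments (protein-fragment complementation); fluorescence measured 8 h after dosing. Gain of signal fitted relative to DMSO.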

[5] = target: Retinoic acid receptor RXR-alpha (Homo sapiens) (UniProt P19793); assay: OT_NURR1_NURR1RXRa_1440: Odyssey Thera (OT) 24-hour HEK293T Protein Complementation Assay for Nurr1/retinoid X receptor (RXR) (AID 2283386)
Procedure, shortened: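 HEK293T protein-fragment complementation of Nurr1 and RXRα fused to reporter fragments; compounds 24 h. Fluorescence gain from reconstituted reporter fitted versus DMSO.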

[6] = target: Peroxisome proliferator-activated receptor gamma (Homo sapiens) (UniProt P37231); assay: OT_PPARg_PPARgSRC1_0480: Odyssey Thera (OT) 8-hour Protein-Complementation Assay for Peroxisome Proliferator-activated Receptor Gamma / SRC-1 Co-activator (AID 2283387);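 note: nuclear to cytoplasmic split Venus YFP fluorescence ratio reporting PPARg SRC-1 interaction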
Sequence of Peroxisome proliferator-activated receptor gamma (Homo sapiens) (P37231 whole entry, looked up, the tested form may be a part): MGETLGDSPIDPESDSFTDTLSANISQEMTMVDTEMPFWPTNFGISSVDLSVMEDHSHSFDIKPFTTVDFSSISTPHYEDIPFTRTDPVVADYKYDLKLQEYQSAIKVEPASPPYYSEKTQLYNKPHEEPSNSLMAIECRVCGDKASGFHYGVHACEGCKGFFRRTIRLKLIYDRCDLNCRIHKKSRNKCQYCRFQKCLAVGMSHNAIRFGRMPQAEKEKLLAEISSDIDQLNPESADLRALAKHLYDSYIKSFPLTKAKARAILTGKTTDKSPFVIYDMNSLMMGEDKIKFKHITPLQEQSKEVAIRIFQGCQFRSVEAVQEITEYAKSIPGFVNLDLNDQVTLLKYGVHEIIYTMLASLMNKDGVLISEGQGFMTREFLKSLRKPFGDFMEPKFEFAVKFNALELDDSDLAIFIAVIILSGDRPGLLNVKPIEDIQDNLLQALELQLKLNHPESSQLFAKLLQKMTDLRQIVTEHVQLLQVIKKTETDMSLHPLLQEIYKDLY
Procedure, shortened: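 Read-out: 488 nm N/C fluorescence ratio from complemented Venus YFP fragments, ≥350 cells per image, gain-of-signal fitted against DMSO baseline. Fusions of PPARg/SRC-1 with IFP1/IFP2 expressed transiently in HEK293T; compounds applied 8 h.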

[7] = target: Estrogen receptor beta (Homo sapiens) (UniProt Q92731); assay: OT_ER_ERbERb_1440: Odyssey Thera (OT) 24-hour HEK293T Protein-Complementation Assay for Estrogen Receptor-beta/-beta Homodimer (AID 2283380);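 note: fluorescence gain from ER beta LBD homodimer complementation read by laser scanning cytometry; scored as signal increase over DMSO baseline for both agonists and antagonists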
Sequence of Estrogen receptor beta (Homo sapiens) (Q92731 whole entry, looked up, the tested form may be a part): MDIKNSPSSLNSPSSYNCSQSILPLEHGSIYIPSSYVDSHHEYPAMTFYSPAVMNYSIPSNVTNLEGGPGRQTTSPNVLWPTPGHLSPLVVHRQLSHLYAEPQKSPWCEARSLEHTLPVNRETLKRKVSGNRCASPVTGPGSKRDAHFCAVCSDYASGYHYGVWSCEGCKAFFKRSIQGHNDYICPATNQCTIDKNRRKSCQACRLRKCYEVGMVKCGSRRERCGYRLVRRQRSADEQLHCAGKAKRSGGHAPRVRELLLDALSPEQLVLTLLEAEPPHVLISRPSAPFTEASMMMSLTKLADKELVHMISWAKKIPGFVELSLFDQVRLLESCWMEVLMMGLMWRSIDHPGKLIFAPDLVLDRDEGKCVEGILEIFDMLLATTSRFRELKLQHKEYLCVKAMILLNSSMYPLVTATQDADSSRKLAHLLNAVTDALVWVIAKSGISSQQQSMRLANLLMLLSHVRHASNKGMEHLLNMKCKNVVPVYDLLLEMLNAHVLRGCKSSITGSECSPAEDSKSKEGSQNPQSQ
Procedure, shortened: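 HEK293T cells stably expressing human ER-beta LBD (aa 310-547) PCA homodimer pair, dosed 24 h; formaldehyde-fixed, Draq5-stained. Readout: increase in nuclear (agonist) or nuclear plus cytoplasmic (antagonist) fluorescence intensity versus DMSO, gain-of-signal fitting.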

[8] = target: Bile acid receptor (Homo sapiens) (UniProt Q96RI1); assay: OT_FXR_FXRSRC1_0480: Odyssey Thera (OT) 8-hour HEK293T Protein-Complementation Assay for Farnesoid X receptor/SRC-1 Co-activator (AID 2283383)
Sequence of Bile acid receptor (Homo sapiens) (Q96RI1 whole entry, looked up, the tested form may be a part): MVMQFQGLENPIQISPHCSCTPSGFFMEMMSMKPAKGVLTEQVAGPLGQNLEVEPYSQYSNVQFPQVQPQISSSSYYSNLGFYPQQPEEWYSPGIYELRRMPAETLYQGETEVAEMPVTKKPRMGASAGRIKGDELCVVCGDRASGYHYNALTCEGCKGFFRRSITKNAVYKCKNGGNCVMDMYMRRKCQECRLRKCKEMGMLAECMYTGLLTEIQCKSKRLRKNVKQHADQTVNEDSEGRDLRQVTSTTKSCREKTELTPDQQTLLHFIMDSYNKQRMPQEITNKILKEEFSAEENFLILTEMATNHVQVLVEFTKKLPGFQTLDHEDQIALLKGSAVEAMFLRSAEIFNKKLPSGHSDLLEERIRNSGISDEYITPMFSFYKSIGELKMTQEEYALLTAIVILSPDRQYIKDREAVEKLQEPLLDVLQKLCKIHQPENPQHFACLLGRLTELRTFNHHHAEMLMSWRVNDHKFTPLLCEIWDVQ
Procedure, shortened: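 HEK293T protein-fragment complementation assay: FXR and SRC-1 coactivator are fused to reporter fragments, and their interaction restores a fluorescent reporter. Readout was taken 8 h after dosing, with gain of signal fit relative to DMSO.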

[9] = target: Bile acid receptor (Homo sapiens) (UniProt Q96RI1); assay: OT_FXR_FXRSRC1_1440: Odyssey Thera (OT) 24-hour HEK293T Protein-Complementation Assay for Farnesoid X receptor/SRC-1 Co-activator (AID 2283384)
Procedure, shortened: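 HEK293T cells, 24 h after chemical dosing. FXR–SRC-1 coactivator interaction read as fluorescence from protein-fragment complementation of a split reporter. Gain of signal fitted against DMSO baseline.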

[10] = target: Agonist Androgen Response Element (ARE), AR (gene 367) (UniProt P10275); assay: OT_AR_ARELUC_AG_1440: Odyssey Thera (OT) 24-hour CHO-K1 Luciferase Assay for Agonist Androgen Response Element (ARE) (AID 2283379)
Sequence of Agonist Androgen Response Element (ARE), AR (gene 367) (P10275 whole entry, looked up): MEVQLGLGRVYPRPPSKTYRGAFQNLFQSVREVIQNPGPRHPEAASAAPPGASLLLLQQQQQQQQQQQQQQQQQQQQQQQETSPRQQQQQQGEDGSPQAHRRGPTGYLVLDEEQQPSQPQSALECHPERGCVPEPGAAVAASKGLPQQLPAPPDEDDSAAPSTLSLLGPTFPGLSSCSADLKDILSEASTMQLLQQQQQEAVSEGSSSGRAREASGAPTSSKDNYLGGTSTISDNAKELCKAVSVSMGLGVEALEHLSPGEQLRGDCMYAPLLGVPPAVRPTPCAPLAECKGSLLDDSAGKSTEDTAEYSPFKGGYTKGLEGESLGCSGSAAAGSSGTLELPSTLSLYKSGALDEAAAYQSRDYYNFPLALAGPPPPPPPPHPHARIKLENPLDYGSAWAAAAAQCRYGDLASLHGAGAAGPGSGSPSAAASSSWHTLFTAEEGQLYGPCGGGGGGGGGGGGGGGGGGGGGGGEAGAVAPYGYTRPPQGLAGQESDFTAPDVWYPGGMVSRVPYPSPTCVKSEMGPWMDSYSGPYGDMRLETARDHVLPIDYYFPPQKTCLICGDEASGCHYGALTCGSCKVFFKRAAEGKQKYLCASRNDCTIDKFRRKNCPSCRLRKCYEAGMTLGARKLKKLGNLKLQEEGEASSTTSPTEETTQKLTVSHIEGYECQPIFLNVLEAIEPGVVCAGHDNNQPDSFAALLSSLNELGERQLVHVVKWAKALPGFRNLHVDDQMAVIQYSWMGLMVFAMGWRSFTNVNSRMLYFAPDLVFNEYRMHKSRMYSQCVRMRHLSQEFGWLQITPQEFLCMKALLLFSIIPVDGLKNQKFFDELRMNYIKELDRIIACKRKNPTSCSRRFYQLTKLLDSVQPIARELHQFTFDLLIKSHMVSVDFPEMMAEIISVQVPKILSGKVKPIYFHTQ
Procedure, shortened: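 Seed CHO-K1 cells; dose compounds for 24 h; add D-luciferin plus ATP in PBS; read luminescence. Signal increase relative to vehicle defines agonist activity, with at least 3 replicate wells per sample.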

Measured: AC50

CC1(C)NC(=O)NC1=O
inactive: [1] | [2] | [3] | [4] | [5] | [6]

O=c1[nH]cc(F)c(=O)[nH]1
active: [9] 5.73 µM
inactive: [7] | [3] | [8] | [5] | [6]

CCCCCCCCCCCCCCCCCC(=O)O
inactive: [2] | [3] | [4] | [5] | [6]

CCCCCCCC=O
inactive: [7] | [2] | [3] | [4] | [5] | [6]

CCCCN(CCCC)CCCC
inactive: [7] | [3] | [8] | [9] | [4] | [5]

Cc1ccc(C)c(O)c1C
inactive: [10] | [3] | [5] | [6]

COc1ccc(C)cc1N
inactive: [10] | [3] | [5] | [6]

Cc1ccc2ncccc2c1
inactive: [3] | [6]

O=C(OCCCCCOC(=O)c1ccccc1)c1ccccc1
inactive: [3] | [6]

C1CCC(SSC2CCCCC2)CC1
inactive: [7] | [2] | [3] | [5] | [6]

Nc1ccccc1N
inactive: [7] | [2] | [3] | [4] | [5] | [6]

CCCCCCOCCO
inactive: [7] | [2] | [3] | [5] | [6]

NCCO
inactive: [3] | [5]

NCC1(Cc2noc(=O)[nH]2)CCCCC1
inactive: [3] | [5] | [6]

CCCCCCCCCCO
inactive: [7] | [2] | [3] | [8] | [9] | [6]

OC[C@@H](O)[C@@H](O)[C@H](O)[C@H](O)CO
inactive: [2] | [3] | [4] | [5] | [6]

NS(=O)(=O)c1cc2c(cc1Cl)NCNS2(=O)=O
inactive: [7] | [3] | [8] | [4] | [5] | [6]

Clc1cc(Cl)c(Cl)cc1Cl
inactive: [7] | [3] | [4] | [5] | [6]

Cc1ccc(Cl)cc1
inactive: [2] | [3] | [8] | [4] | [5] | [6]

COc1ccc2c(c1)c(CC(=O)O)c(C)n2C(=O)c1ccc(Cl)cc1
inactive: [10] | [3] | [6]

COCCOC[C@H](CC1(C(=O)NC2CCC(C(=O)O)CC2)CCCC1)C(=O)Oc1ccc2c(c1)CCC2 (stereo partly drawn)
inactive: [7] | [3] | [5] | [6]

Cc1cc(NC(=O)C(=O)O)cc(C)c1Oc1ccc(O)c2c1CCC2
inactive: [10] | [3] | [8] | [9] | [4] | [5]

CCCCOC(=O)CCCCCCCCC(=O)OCCCC
inactive: [7] | [3] | [5] | [6]

O=C(O)CCCCC(=O)O
not listed: [1] | [4] | [10]
inactive: all other assays above

Cc1ccc(N(C)C)cc1
inactive: [7] | [3] | [4] | [5] | [6]

CN1CCCC1=O
inactive: [7] | [3] | [5] | [6]

CCCCCCCCCCCCCCCC
inactive: [2] | [3] | [5] | [6]

CCNc1cccc(C)c1
inactive: [3] | [4] | [5] | [6]

Cc1cc(=O)[nH]c(=S)[nH]1
inactive: [2] | [3] | [8] | [9] | [5] | [6]

Cc1ccc(C)c(C)c1
inactive: [10] | [7] | [3] | [4] | [5] | [6]
